An excerpt weighted towards active compounds, which were near 2.7% of everything screened.
aDG glyco up: alpha-DG glycosylation activation; Pro5-aDG cells, alpha-DG glycosylation AlphaScreen (IIH6); 0% Pro5, 100% B10-LARGE cell signal; activation, % at 10 µM; actives 0.22% (n = 360,000);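 active = activation of at least 8% versus controls, or a plate z-score of at least 8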;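 also: Pro5 are CHO cells carrying HIG-tagged alpha-DG that lacks glycosylation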
H9c2 TAG inh: inhibitors of triacylglycerol accumulation. H9c2 cells, Nile Red lipid (TAG) fluorescence; cells loaded with 200 µM oleic acid. inhibition, % at 12.5 µM. actives 0.66% (n = 230,000);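 active = pattern-corrected inhibition of lipid staining of at least 50% with the nuclear-stain viability signal not falling by more than 50%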;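 also: 0% = DMSO wells and 100% = triacsin C control wells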
NadD block: inhibitors of Staphylococcus aureus NadD; purified NadD enzyme, colorimetric absorbance read-out; inhibition, % at 20 µM; actives 0.78% (n = 360,000); AID 602399; in the data active = inhibition above about 26%
MPTP block: permeability transition pore inhibition; inhibition, % at 10 µM; actives 1.4% (n = 360,000); AID 602449; isolated mouse mitochondria, Ca2+ swelling absorbance, 30 min;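 active = inhibition of 50% or more, scaled per plate between neutral and stimulator controls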;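 also: 0% = DMSO wells given calcium and 100% = 1 mM EGTA wells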
MPTP counter: Rhodamine 123 counter-screen of mitochondrial pore hits; actives 78% (n = 5,000); inhibition, % at 10 µM; shares compounds with MPTP block; isolated mitochondria, membrane potential, Rhodamine 123 fluorescence; in the data active = inhibition above about 22%;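 also: 0% = DMSO vehicle and 100% = positive control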
MPTP abs DR: MPTP inhibition, dose response swelling confirmation. shares compounds with MPTP block. isolated mitochondria swelling, absorbance. IC50, µM. actives 58% (n = 780); in the data active = IC50 below about 20 µM
MPTP cs DR: active in counter-screen for permeability transition pore inhibitors. shares compounds with MPTP block. IC50, µM. isolated mitochondria counterscreen, fluorescence read-out. actives 49% (n = 780); in the data active = IC50 below about 80 µM
An asterisk follows results filed as active; i = inactive; . = no result shown.

SMILES	aDG glyco up	H9c2 TAG inh	NadD block	MPTP block	MPTP counter	others
CC1CCc2c(sc3ncnc(SCC(=O)Nc4ccc(C(=O)O)cc4)c23)C1 (configuration not stated)	0	.	11	0	.
Cc1cccc(S(=O)(=O)c2c(N)n(/N=C/c3cccnc3)c3nc4ccccc4nc23)c1	0	.	4	0	.
Cc1ccccc1C1=NC(C(F)(F)F)(C(F)(F)F)c2c(n(C)c(=O)n(C)c2=O)N1	0	.	-2	2	.
CC(Cl)=CCn1c(NCCc2ccccc2)nc2c1c(=O)n(C)c(=O)n2C	2	-20	1	71*	76*
COc1cccc2c(=O)cc(C)n(CC(=O)Nc3ccc(Br)cc3)c12	1	1	-5	70*	33*
Cc1ccc(C)c(Oc2cc(NC(=O)CCCn3nc(C)c([N+](=O)[O-])c3C)cc([N+](=O)[O-])c2)c1	4	.	-9	94*	75*
COc1ccc(CCN(CC(=O)NCc2ccc(F)cc2)C(=O)c2snc(C(N)=O)c2N)cc1OC	0	.	1	1	.
CCOC(=O)c1c(NC(=O)C(NCCN(C)C)c2ccccc2)sc2c1CCCC2 (configuration not stated)	0	.	-14	81*	-11
C[C@H](CO)N1C[C@H](C)[C@@H](CN(C)S(=O)(=O)c2ccc(F)cc2)Oc2c(NS(=O)(=O)c3ccccc3)cccc2C1=O	0	5	1	-3	.
Cc1cc(N/N=C/c2ccc(Cl)cc2Cl)nc(NCc2ccccc2)n1	0	.	13	15	.
O=C(CCc1ccccc1)NNC(=S)NC(=O)c1ccccc1	0	.	6	6	.
Cc1ccc(Cl)cc1NC(=O)CC(O)(C(F)(F)F)C(F)(F)F	0	.	-6	95*	93*
CCCNC(=O)C1CCN(S(=O)(=O)c2cccc3nonc23)CC1	0	9	1	-1	.
NC(Cc1ccc(F)cc1)c1csc(NC(=O)NC(c2ccccc2)c2ccccc2)n1 (configuration not stated)	-1	129	21	1	.
CCN1CCCC1CNC(=O)c1cc2c(-c3ccc(Cl)cc3)nn(C)c2s1 (configuration not stated)	0	53*	0	83*	-19	MPTP abs DR=11*;MPTP cs DR=>80
Cc1ccc2c(c1)nnn2C1CCN(S(=O)(=O)c2ccc(C(=O)N3C(C)CCCC3C)cc2)CC1 (configuration not stated)	4	-121	9	98*	87*
FC(F)(F)Sc1ccc(NC(=S)NCc2ccccc2)cc1	0	-7	-5	84*	73*
Oc1ccc(Br)cc1-c1cc(-c2ccccc2F)[nH]n1	0	.	7	63*	58*
Cc1sc(NC(=O)c2cccs2)nc1-c1ccccc1	1	29	4	0	.
Cc1cc(C)cc(OCC(=O)N2N=C(c3cccnc3)CC2(O)C(F)(F)F)c1 (configuration not stated)	0	.	-2	8	.
COc1ccc(Cl)cc1NC(=S)Nc1ccccc1C	0	-2	0	0	.
O=C(Cc1ccc(F)cc1)Nc1ccccc1N1CCCC1	0	.	2	0	.
CCCNC(=S)Nc1ccc(Cl)cc1Cl	0	.	-6	2	.
CCn1c(/C=C/c2c(C)[nH]c3ccccc23)nc2ccccc2c1=O	0	.	0	5	.
O=C1NC[C@H](CCCCN2C[C@@H](Cc3ccccc3)N(CC3CCCCC3)C(=O)C2=O)N(CCC2CCCCC2)C1=O	0	.	15	-6	.
SMILES	aDG glyco up	H9c2 TAG inh	NadD block	MPTP block	MPTP counter	others
COc1ccc(CCNC(=O)c2cccc(S(=O)(=O)N3CCCCCC3)c2)cc1	0	5	-3	-3	.
CCCCn1c(N)c(-c2nc3ccccc3s2)c2c([N+](=O)[O-])nn(C)c(=O)c21	0	.	3	97*	-1	MPTP abs DR=12*;MPTP cs DR=6.2*
Cc1ccc(Nc2cc(C)c3c(O)cccc3n2)cc1C	0	5	-4	72*	54*
Cc1nn(-c2ccccc2)c2nc(C(Cl)(Cl)Cl)[nH]c(=O)c12	0	-4	-1	68*	57*
CCc1cc2c(=O)nc3n(c2s1)Cc1ccccc1/C3=C(/O)c1cccc([N+](=O)[O-])c1	0	.	25	-2	.
O=C(NCc1cccc(C(F)(F)F)c1)c1[nH]c(C(F)(F)F)nc1-c1ccccc1	0	.	-2	51*	99*
